In PubChem BioAssay (NCI):
Compounds without any hit were thinned out: in the full panel of roughly 79,000, 15% have a hit. Calls of active or inactive are those of the source. Cut-off read from the data, not from the text of the source: active = growth inhibition above about 70%; inactive = the rest.

Test: NCI Yeast Anticancer Drug Screen. Data for the mlh1 rad18 strain (AID 175)
Details: S. cerevisiae mlh1 rad18 strain growth inhibition; at 50.0 µM (retest, dose inferred, filed as 5.0); active compounds read high
Summary of the method: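 Read-out is yeast growth inhibition, calculated against vehicle-only controls. The compound was applied to a strain engineered with DNA damage repair alterations.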

| SMILES | growth inhibition |
| --- | --- |
| COc1ccc(CN2CCCN(Cc3ccc(OC)cc3OC)C2c2ccc(N(CCCl)CCCl)cc2)c(OC)c1 | 95% (active) |
| [Cl][Pt+2][Cl].[NH-]c1ccc([N+](=O)[O-])cc1[NH-] | 79% (active) |
| O=C(Oc1ccc(S(=O)(=O)F)cc1F)c1ccccc1Cl | 99% (active) |
| Oc1c(I)cc(I)cc1I | 92% (active) |
| CCCCCCCCCCCCCCCC[N+](C)(C)CCOS(C)(=O)=O | 98% (active) |
| CN(C)CC1(N)C(=O)NC(=O)NC1=O | 10% (inactive) |
| CC1=C(O)C(=O)C=C2C1=CC=C1[C@@]2(C)CC[C@@]2(C)[C@@H]3C[C@](C)(C(=O)O)CC[C@]3(C)CC[C@]12C | 97% (active) |
| CCC[CH2][Sn]([CH2]CCC)([N]=C=S)[N]=C=S | 98% (active) |
| O=C(C[n+]1ccccc1)C1CCc2ccccc2C1 (stereo not given) | -6% (inactive) |
| [Cl][Pt][Cl].c1ccc([AsH](CC[AsH](c2ccccc2)c2ccccc2)c2ccccc2)cc1 | 99% (active) |
| COc1cc(/C=C\[N+](=O)[O-])ccc1O | 99% (active) |
| Cc1sc(Cc2ccccc2)nc1-c1ccc(N=Cc2ccc(N(CCCl)CCCl)cc2)cc1 | 97% (active) |
| CC1(C)C2CCC([CH2][Hg][Cl])C1C2 (stereo not given) | 98% (active) |
| CC12C(=O)C=CCC1=CCC1C2CCC2(O)C(=O)OC3(C)C4CC5(C)C(COC16OC23C5C6=O)C(=O)O4 (stereo not given) | 64% (inactive) |
| O=C(CBr)OCC(Br)CBr (stereo not given) | 49% (inactive) |
| S=c1[nH]c2ccccc2s1.[Pb] | -8% (inactive) |
| O=[N+]([O-])c1ccc(C(Br)Br)cc1 | 99% (active) |
| CC(C)(C)[Si](OC(=O)N(CCCl)CCCl)(c1ccccc1)c1ccccc1 | 85% (active) |
| CCCCCCCC[N+]12CN3CN(CN(C3)C1)C2 | -26% (inactive) |
| CC(C=O)[Se]c1ccccc1 (stereo not given) | 73% (active) |

| SMILES | growth inhibition |
| --- | --- |
| CCOP(=O)(N=Nc1cccnc1)OCC | -17% (inactive) |
| COc1cc(/C=C/c2ccc(OC)c(O)c2)cc(OC)c1 | 97% (active) |
| ClC1CCCCC1[Se](Cl)(Cl)C1CCCCC1Cl (stereo not given) | 99% (active) |
| C/C(=N/NC(N)=S)c1ccc(Cl)cc1 | 96% (active) |
| O=C(Nc1ccccc1)c1cc([N+](=O)[O-])ccc1O.[Ni] | 36% (inactive) |
| CC1(C)N=C(N)N=C(N)N1c1ccc(OCCCCNC(=O)Nc2ccc(S(=O)(=O)F)cc2)c(Cl)c1 | 99% (active) |
| Nc1nc(N)c(-c2ccc(Cl)c(Cl)c2)c(COc2ccc(CNC(=O)Nc3cccc(S(=O)(=O)F)c3)cc2Cl)n1 | 42% (inactive) |
| CC(=O)[O-].CC(=O)[O-].O=C(N/N=C/c1cc(Cl)cc(Cl)c1[OH2+])c1ccncc1.[Co+2] | 39% (inactive) |
| CC(Br)C(=O)C(CCN(C)C)(c1ccccc1)c1ccc(Br)s1 (stereo not given) | 14% (inactive) |
| [N-]=[N+]=NC1(N=[N+]=[N-])C(=O)NN=C(c2ccccc2)C1=O (stereo not given) | 97% (active) |
| NC(=O)c1cc([N+](=O)[O-])c(Cl)c([N+](=O)[O-])c1Cl | 61% (inactive) |
| Nc1nc(N)c(-c2ccc(Cl)c(Cl)c2)c(CCc2ccc(CNC(=O)c3cccc(S(=O)(=O)F)c3)cc2)n1 | 98% (active) |
| CCOC(=O)C(Cl)Cl | -2% (inactive) |
| C1=C[N-]c2c3c(ccc2=C1)=CC=C[N-]3.C1=C[N-]c2c3c(ccc2=C1)=CC=C[N-]3.F[P-](F)(F)(F)(F)F.[Cu+2] | 99% (active) |
| CCCCCCCCCCC(=O)O.[Pb] | -12% (inactive) |
| CN(Cc1ccccc1)CC(O)c1cccc(I)c1 (stereo not given) | 24% (inactive) |
| CCOc1c(Br)cc(N=Cc2ccc(N(CCCl)CCCl)c(OC)c2)cc1Br | 95% (active) |
| COC(=O)C1ON(c2ccccc2)C2c3ccccc3-c3ccccc3C12 (stereo not given) | 68% (inactive) |
| COc1ccccc1C(Cc1ccc(N2C(N)=NC(N)=NC2(C)C)cc1)C(=O)Nc1ccc(S(=O)(=O)F)cc1 (stereo not given) | 18% (inactive) |
| O=[N+]([O-])c1cc([N+](=O)[O-])c(Cl)s1 | 99% (active) |

Same assay, conditions: S. cerevisiae mlh1 rad18 strain growth inhibition; at 50.0 µM; active compounds read high

| SMILES | growth inhibition |
| --- | --- |
| COc1ccc(CN2CCCN(Cc3ccc(OC)cc3OC)C2c2ccc(N(CCCl)CCCl)cc2)c(OC)c1 | 53.9% (inactive) |
| [Cl][Pt+2][Cl].[NH-]c1ccc([N+](=O)[O-])cc1[NH-] | 70.5% (active) |
| O=C(Oc1ccc(S(=O)(=O)F)cc1F)c1ccccc1Cl | 98.7% (active) |
| Oc1c(I)cc(I)cc1I | 63.4% (inactive) |
| CCCCCCCCCCCCCCCC[N+](C)(C)CCOS(C)(=O)=O | 92.3% (active) |
| CN(C)CC1(N)C(=O)NC(=O)NC1=O | 46.2% (inactive) |
| CC1=C(O)C(=O)C=C2C1=CC=C1[C@@]2(C)CC[C@@]2(C)[C@@H]3C[C@](C)(C(=O)O)CC[C@]3(C)CC[C@]12C | 84% (active) |
| CCC[CH2][Sn]([CH2]CCC)([N]=C=S)[N]=C=S | 98.1% (active) |
| O=C(C[n+]1ccccc1)C1CCc2ccccc2C1 (stereo not given) | 3.2% (inactive) |
| [Cl][Pt][Cl].c1ccc([AsH](CC[AsH](c2ccccc2)c2ccccc2)c2ccccc2)cc1 | 99.2% (active) |
| COc1cc(/C=C\[N+](=O)[O-])ccc1O | 99% (active) |
| Cc1sc(Cc2ccccc2)nc1-c1ccc(N=Cc2ccc(N(CCCl)CCCl)cc2)cc1 | 96.2% (active) |
| CC1(C)C2CCC([CH2][Hg][Cl])C1C2 (stereo not given) | 99% (active) |
| CC12C(=O)C=CCC1=CCC1C2CCC2(O)C(=O)OC3(C)C4CC5(C)C(COC16OC23C5C6=O)C(=O)O4 (stereo not given) | 62.5% (inactive) |
| O=C(CBr)OCC(Br)CBr (stereo not given) | 98.8% (active) |
| S=c1[nH]c2ccccc2s1.[Pb] | 90.9% (active) |
| O=[N+]([O-])c1ccc(C(Br)Br)cc1 | 99.5% (active) |
| CC(C)(C)[Si](OC(=O)N(CCCl)CCCl)(c1ccccc1)c1ccccc1 | 90.3% (active) |
| CCCCCCCC[N+]12CN3CN(CN(C3)C1)C2 | 16.9% (inactive) |
| CC(C=O)[Se]c1ccccc1 (stereo not given) | 91.5% (active) |

| SMILES | growth inhibition |
| --- | --- |
| CCOP(=O)(N=Nc1cccnc1)OCC | 39.1% (inactive) |
| COc1cc(/C=C/c2ccc(OC)c(O)c2)cc(OC)c1 | 98.9% (active) |
| ClC1CCCCC1[Se](Cl)(Cl)C1CCCCC1Cl (stereo not given) | 98.8% (active) |
| C/C(=N/NC(N)=S)c1ccc(Cl)cc1 | 97.2% (active) |
| O=C(Nc1ccccc1)c1cc([N+](=O)[O-])ccc1O.[Ni] | 52.3% (inactive) |
| CC1(C)N=C(N)N=C(N)N1c1ccc(OCCCCNC(=O)Nc2ccc(S(=O)(=O)F)cc2)c(Cl)c1 | 99.1% (active) |
| Nc1nc(N)c(-c2ccc(Cl)c(Cl)c2)c(COc2ccc(CNC(=O)Nc3cccc(S(=O)(=O)F)c3)cc2Cl)n1 | 66.4% (inactive) |
| CC(=O)[O-].CC(=O)[O-].O=C(N/N=C/c1cc(Cl)cc(Cl)c1[OH2+])c1ccncc1.[Co+2] | 73.5% (active) |
| CC(Br)C(=O)C(CCN(C)C)(c1ccccc1)c1ccc(Br)s1 (stereo not given) | 11.9% (inactive) |
| [N-]=[N+]=NC1(N=[N+]=[N-])C(=O)NN=C(c2ccccc2)C1=O (stereo not given) | 79.7% (active) |
| NC(=O)c1cc([N+](=O)[O-])c(Cl)c([N+](=O)[O-])c1Cl | 88.3% (active) |
| Nc1nc(N)c(-c2ccc(Cl)c(Cl)c2)c(CCc2ccc(CNC(=O)c3cccc(S(=O)(=O)F)c3)cc2)n1 | 54% (inactive) |
| CCOC(=O)C(Cl)Cl | 33.4% (inactive) |
| C1=C[N-]c2c3c(ccc2=C1)=CC=C[N-]3.C1=C[N-]c2c3c(ccc2=C1)=CC=C[N-]3.F[P-](F)(F)(F)(F)F.[Cu+2] | 99.1% (active) |
| CCCCCCCCCCC(=O)O.[Pb] | 68.2% (inactive) |
| CN(Cc1ccccc1)CC(O)c1cccc(I)c1 (stereo not given) | 27.2% (inactive) |
| CCOc1c(Br)cc(N=Cc2ccc(N(CCCl)CCCl)c(OC)c2)cc1Br | 86.8% (active) |
| COC(=O)C1ON(c2ccccc2)C2c3ccccc3-c3ccccc3C12 (stereo not given) | 75% (active) |
| COc1ccccc1C(Cc1ccc(N2C(N)=NC(N)=NC2(C)C)cc1)C(=O)Nc1ccc(S(=O)(=O)F)cc1 (stereo not given) | 99% (active) |
| O=[N+]([O-])c1cc([N+](=O)[O-])c(Cl)s1 | 99.6% (active) |
